Data published in PubChem BioAssay.
The source made the active and inactive calls. The rule behind the calls is not given here.

Experiment: Brca1-Bard1 BiLC signal decrease – luminescence, single concentration, counter-screen for Mdm2/MdmX interaction inhibitor project, confirmation (AID 504668)
Details: Brca1/Bard1 bimolecular luciferase complementation counterscreen, at 8 µM, active compounds read high

SMILES	inhibition
Cc1cc(C)n(-c2ccc3cccc(NS(C)(=O)=O)c3n2)n1	32.1% (active)
CC1CCN(Cc2c(C(=O)N/N=C/c3ccccc3O)nnn2-c2nonc2N)CC1	32.5% (active)
Cc1ccc(N=Nc2ccc(O)c3ncccc23)cc1C	25.6% (active)
Cc1nc(NC2=NCN(CCCN3CCOCC3)CN2)nc2c(C)cccc12	25.4% (active)
COc1ccc2c(C(=O)CCl)c[nH]c2c1	24.1% (active)
CN(C)C=Nc1ncc2c([nH]c3ccccc32)c1C#N	23% (active)
CCN(CC)c1ccc(/C=N/NC(=O)c2c(Cl)cnn2C)c(O)c1	26.9% (active)
COc1cccc(/C=C2\SC(=S)N(CCCC(=O)N3CCCC3)C2=O)c1	35% (active)
CCN(CC)Cc1c(O)ccc2c1O/C(=C\C=C\c1ccccc1)C2=O	25.3% (active)
COc1ccc(C(=O)O/N=C(\N)Cc2ccc(Cl)c(Cl)c2)cc1OC	26.9% (active)
Cc1ccc(Cc2c(C)c(C#N)c3[nH]c4ccccc4n3c2=O)cc1	35.8% (active)
Cc1cc(NC(=O)/C=C/C(=O)N(c2ccccc2C)C(C(=O)NC2CCCC2)c2ccc(F)cc2)no1 (stereo unspecified)	28.7% (active)
CCCOc1ccc(/C=N/Nc2cc(N3CCOCC3)ncn2)c(O)c1	23.7% (active)
Cc1ccc(C(C)C)c(OCc2nn(CC(=O)c3ccc(Cl)cc3)c3[n+]2CCCCC3)c1	25% (active)
Cc1ccc(-c2csc(=Nc3cccnc3)n2CCCn2ccnc2)cc1C	24.3% (active)
Clc1ccc(Cn2ncc3c(NCc4ccco4)ncnc32)c(Cl)c1	31.2% (active)
